Source: PubChem BioAssay AID430 (Sanford-Burnham Center for Chemical Genomics, 2006)
Screen size: about 63,000 compounds; about 1,100 (1.7%) were called active. Only a selection was taken, and actives are over-represented in it overall. Entries with a potency or affinity are not part of this list. Unmarked numbers belong to inactive results. No stated cut-off is given here; in the data, active means cytotoxicity above about 50%; inactive means the rest.

Experiment: HPDE-C7 pancreatic duct cell viability loss – fluorescence, HTS (AID 430);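 further: cells exposed to compound for 48 hours before viability readout; 0% = vehicle and 100% = reference cytotoxic drug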
Conditions: HPDE-C7 pancreatic duct cells viability, at 10 µM, stronger effect = higher value

Compound	cytotoxicity
COc1ccc(N(C(=O)CNC(=O)c2ccco2)C(C(=O)NC2CCCCC2)c2ccco2)cc1 (configuration not stated)	-2.6%
COc1ccc2c(c1)[nH]c1c(=O)n(CCN3CCCC3)cnc12	-19.4%
CCCCC(=O)Nc1nc(C)c(C(C)=O)s1	-0.6%
O=C(NCCC1=CCCCC1)C1CC(=O)N(C2CCCCC2)C1 (configuration not stated)	1.5%
O=C(NCCN1CCOCC1)c1ccc(-c2ccccc2)cc1	2.5%
CCCOc1c(OC)cccc1C1CC(=O)Nc2cc3c(cc21)OCO3 (configuration not stated)	12.7%
O=c1[nH]c(CN2CCc3ccccc3C2)nc2ccccc12	3.3%
COc1ccccc1CNC(=O)CN(c1ccc(C)cc1)S(=O)(=O)c1c(C)n[nH]c1C	4.9%
Cn1c(NCc2ccccc2)nc2c1c(=O)n(Cc1ccccc1)c(=O)n2C	5.6%
O=C(Nc1nc(-c2cccnc2)cs1)c1ccc(S(=O)(=O)N2CCOCC2)cc1	-18.5%
CCN(c1cccc(C(F)(F)F)c1)S(=O)(=O)c1ccc2c(c1)CCN2C(C)=O	59.5% (active)
CCc1[nH]c(C)c(C(C)=O)c1C	59.8% (active)
CCOC(=O)C1=C(C)NC(C)=C(C(=O)OCC)C1C(=O)OCC(=O)N1CCC(C)CC1	0%
O=C(c1ccc(Br)s1)N1CCN(Cc2ccc3c(c2)OCO3)CC1	11.8%
O=c1cc(CN2CCN(c3ccc(F)cc3)CC2)nc2sccn12	-3.4%
Cc1cc2c(N=O)c(NO)ccc2[nH]1	67% (active)
CCN(CC)c1ccc2c(c1)OC(N)=C(C#N)C2c1cccnc1 (configuration not stated)	64.4% (active)
CCOc1ccc(-c2n[nH]c(C)c2Oc2ccc(OC)cc2)c(O)c1	5.9%
O=C(NCCCn1ccnc1)c1cn(-c2ccccc2)nc1-c1ccccc1	-1.6%
N#Cc1c(-c2ccco2)nc(SCC(=O)Nc2cccc(Cl)c2)[nH]c1=O	19%
COc1ccc(-c2c(C#N)c(SCc3c(C)noc3C)nc3c2C(=O)CC(C)(C)C3)cc1	-11%
O=C(Oc1cc(=O)oc2ccccc12)c1ccco1	14.1%
CCOC(=O)c1sc(NC(=O)c2cccc(S(=O)(=O)N3CCN(C)CC3)c2)cc1C	51% (active)
COc1ccc(S(=O)(=O)C(C#N)c2nc3ccccc3nc2N2CCCC(C)C2)cc1 (configuration not stated)	61.7% (active)
c1ccc(-n2ncc3c(NCc4ccco4)ncnc32)cc1	1.4%

Compound	cytotoxicity
Cn1cc(/C=N/n2cnc3scc(-c4ccccc4)c3c2=O)c2ccccc21	68.4% (active)
O=C(Nc1ccc2oc(-c3ccccc3F)nc2c1)c1ccc2c(c1)OCCO2	46.2%
O=C(O)C1CCC(CNCc2cccnc2)CC1 (configuration not stated)	-8.3%
Cc1ccc2nc3ccc(N4CCCC4)nn3c(=O)c2c1	4.6%
Cc1cccc(Nc2ccccc2)c1	-12.8%
Cc1ccc2[nH]c3c(c2c1)CCC3=O	-7.5%
O=C(c1cc(-c2ccco2)on1)N1CCN(c2ccccc2)CC1	13.6%
Cc1ccc(-n2ncc(C#N)c2/N=C/N(C)C)cc1	8.6%
COC(=O)c1ccc(NC(=O)C2CCCN2S(=O)(=O)c2ccc(F)cc2)cc1 (configuration not stated)	2.5%
Cc1ccc(CS(=O)(=O)Cc2ccc(C(=O)NCc3ccco3)o2)cc1	-21%
O=c1c2c3nc4ccccc4nc3n(-c3ccc4c(c3)OCCO4)c2ncn1CC1CCCO1 (configuration not stated)	0.3%
CCN(c1cccc(C(F)(F)F)c1)S(=O)(=O)c1ccc2c(c1)CCN2C(=O)C1CC1	-11.3%
Oc1ccccc1C1Nc2cccc3cccc(c23)N1	-21.5%
Cc1ccc(SC(C)C(=O)N2CCCC2)cc1 (configuration not stated)	5.9%
CCOc1ccc(N(CC(N)=O)S(=O)(=O)c2ccc(F)cc2)cc1	-0.6%
O=C1CCc2cc(S(=O)(=O)N3CCC(C(=O)NC4CCCC4)CC3)ccc2N1	0.9%
O=C(N1CCN(c2ccccn2)CC1)N1c2ccccc2Sc2ccccc21	66.7% (active)
CC(C)Cc1ccc(C#N)c(SCC(N)=O)n1	-5.5%
CC(=O)Nc1ccc(NC(=O)Oc2ccccc2)cc1	-2%
CC(=O)C1=C(C)NC(SCC(=O)c2ccc(Cl)cc2Cl)=C(C#N)C1c1ccco1 (configuration not stated)	40.9%
O=C(CN1CCN(C(=O)c2ccco2)CC1)Nc1ccc2c(c1)OCCO2	-13.8%
COC(=O)c1[nH]c2c(c1C)C(=O)CC(c1cccs1)C2 (configuration not stated)	70.9% (active)
Cc1cc(C)n2nc(C(=O)NCc3ccco3)nc2n1	11.2%
N#CC1=C(N)Oc2cc(N)ccc2C1C1CCCCC1 (configuration not stated)	22.2%
O=c1[nH]c(Cc2ccccc2)nc2c1oc1ccccc12	-7.5%

Compound	cytotoxicity
C=CCn1c(=N)n(CC(=O)O)c2ccccc21	-15.2%
CCOC(=O)c1sc2nc(NC(=O)C3CCCCC3)sc2c1C	66.7% (active)
COc1ccccc1S(=O)Cc1ccc(C(=O)NC2CCCC2)o1 (configuration not stated)	-13.2%
CCc1nnc(NC(=O)CSc2nnc(-c3ccccc3O)n2-c2ccc(C)cc2)s1	-7.9%
CCC(C)n1cnc2c(c1=O)c1nc3ccccc3nc1n2Cc1ccc2c(c1)OCO2 (configuration not stated)	26.8%
COc1ccc(NC(=O)c2cc(-c3ccccc3OC)on2)cc1	54.3% (active)
Cc1ccccc1S(=O)(=O)Cc1ccc(C(=O)N2CCN(c3cccc(C)c3C)CC2)o1	87.9% (active)
COc1ccc(N2CCN(C(=O)c3cc4c(-c5cccc(OC)c5)nn(C)c4s3)CC2)cc1	-2.7%
Cn1c(=O)c2c(nc(SCCN3CCOCC3)n2Cc2ccc(F)cc2)n(C)c1=O	3.9%
CCOc1ccc2nc(-c3ccccc3)[nH]c2c1	56.7% (active)
CCCCc1ccc(NC(=O)OC)cc1	-16.3%
O=C(Nc1ccc(Cl)cc1)N1CCN(c2ccc3nnc(-c4ccc(F)cc4)n3n2)CC1	69.6% (active)
CNC(=O)C1CC(=O)N(Cc2ccc3c(c2)OCO3)C(=Nc2ccc(F)cc2)S1 (configuration not stated)	3.4%
COc1ccc2cc(CN(Cc3ccco3)C(c3nnnn3C3CCCCC3)C(C)C)c(=O)[nH]c2c1 (configuration not stated)	-35.5%
Cc1cccc(S(=O)(=O)c2c(N)n(/N=C/c3cccnc3)c3nc4ccccc4nc23)c1	28.2%
COc1ccccc1N1CCN(C(=O)c2cc3c(=O)n(C)c4ccccc4c3n2C)CC1	29%
CCOCCCNC(=O)C(c1ccc(OC)cc1)N(Cc1ccc2c(c1)OCO2)C(=O)CNC(C)=O (configuration not stated)	-6.5%
CCCCN(C)S(=O)(=O)c1ccc(C(=O)Nc2nnc(CSC)o2)cc1	11.6%
c1coc(-c2nc(-c3ccco3)c(-c3ccco3)nc2-c2ccco2)c1	-9.1%
CC(NS(=O)(=O)c1ccc(Br)cc1)C(c1cccs1)N1CCN(C)CC1 (configuration not stated)	-8.4%
O=C(Nc1ccc2nc(-c3ccc(Br)o3)[nH]c2c1)c1ccco1	44.7%
O=C(c1ccc(CS(=O)(=O)Cc2ccc(Cl)cc2)o1)N1CCCC1	7.7%
CCSc1nnc(NC(=O)C(Cc2ccccc2)n2cccc2)s1 (configuration not stated)	-8.7%
CCCc1nc2sc3c(c2c(=O)n1N)CCC3	3%
COc1ccc(-c2ccc(NCCC3=CCCCC3)nn2)cc1OC	18.1%

Compound	cytotoxicity
CN(C)c1ccc(-c2nn3c(-c4ccc(Cl)cc4Cl)nnc3s2)cc1	60.2% (active)
O=C1NC(c2cccs2)Nc2sc3c(c21)CCCC3 (configuration not stated)	0.6%
O=C(CSc1nnc(COc2ccc(Cl)cc2)o1)OC1CCCCC1	-7.9%
O=C(Nc1ccccc1Cl)N1CCN(c2ccc3nnc(-c4ccc(F)cc4)n3n2)CC1	17.7%
CCOc1ccc(-c2nnc(SCC(=O)N(CC)CC)n2N)cc1	-5.3%
COc1ccc(CNC(=O)C2CCNCC2)cc1	-3.8%
CCCCn1c(NC(=O)c2ccccc2Cl)c(C#N)c2nc3ccccc3nc21	61.7% (active)
CCC1CCCCN1S(=O)(=O)c1ccc(C(=O)Nc2nnc(-c3cccs3)o2)cc1 (configuration not stated)	37.7%
COCCNC(=O)c1cnn2c(C(F)(F)F)cc(-c3ccc4c(c3)OCO4)nc12	4.1%
Cc1cc(-c2ccccc2)c(C#N)c(N)n1	-14.3%
COC(=O)C1=C(C)NC(=O)CC1c1cccc(Cl)c1Cl (configuration not stated)	-12.9%
COc1ccc2noc3c2c1C(=O)c1ccccc1-3	45.8%
N#CC1=C(N)NC(SCC(=O)Nc2ccccc2)=C(C#N)C12CCCC2	1.6%
CC(C)Cn1c(N)c(C(=O)NCC2CCCO2)c2nc3ccccc3nc21 (configuration not stated)	26.3%
COc1ccc(Br)cc1C(=O)Nc1cccc(NC(=O)c2ccco2)c1	42.6%
CCC(=O)N1CCc2cc(S(=O)(=O)NCCN3CCC(C)CC3)ccc21	-1.8%
Cc1cc(=O)[nH]c2ccccc12	-2.8%
CCOC(=O)CC(=O)CSc1[nH]c(=O)cc(C)c1C#N	-1.4%
CCN(CC)S(=O)(=O)c1ccc(F)cc1	-8.3%
CCOP(=O)(c1ccc(N(C)C)cc1)C(O)c1cc(OC)c(OC)c(OC)c1 (configuration not stated)	5.9%
O=C(c1ccco1)N1CCN(C(=O)N2c3ccccc3Sc3ccccc32)CC1	73.2% (active)
CCOc1ccc2[nH]c(=O)c(CN(Cc3ccccc3)C(=O)N3CCCC3)cc2c1	-4.5%
